# In PubChem BioAssay (Tox21):
# Records with an inconclusive call do not appear. A number with no mark means an inactive call. The source made the active and inactive calls. Calls come from the whole dose curve.
# Target: Peroxisome proliferator-activated receptor delta (Homo sapiens) (UniProt Q03181)
# Assay: qHTS assay to identify small molecule agonists of the peroxisome proliferator-activated receptor delta (PPARd) signaling pathway (AID 743212)
# Conditions: HEK293H PPARd-UAS-bla, beta-lactamase FRET ratio, 17 h; series mostly up to 62.6 µM
# Text: U.S. Tox21 Program National Center for Advancing Translational Sciences [NCATS] NIH Chemical Genomics Center [NCGC] U.S. Environmental Protection Agency [EPA] National Institutes of Environmental Health Sciences [NIEHS] National Toxicology Program [NTP] U.S. Food and Drug Administration [FDA] Tox21 Assay Overview: The peroxisome proliferator-activated receptors (PPARs) are lipid-activated transcription factors of the nuclear receptor superfamily with three distinct subtypes namely PPAR alpha, PPAR delta (PPARd) and PPAR gamma. All these subtypes heterodimerizes with Retinoid X receptor (RXR) and have different physiological functions. […] To identify the compounds that activate PPAR-delta signaling, GeneBLAzer PPAR delta UAS-bla HEK293H cell line (Invitrogen, Carlsbad, CA, USA) containing a beta-lactamase reporter gene under the control of an Upstream Activator Sequence (UAS) was used to screen the Tox21 compound library.
# Tox21 Assay Protocol Summary: PPARd-bla cells were dispensed at 3000 cells/6uL/well in 1536-well black wall/clear bottom plates using a Multidrop Combi (Thermo Fisher Scientific, Waltham, MA) dispenser. After the assay plates were incubated at 37 C and 5% CO2 for 5 h, 23 nL of compounds dissolved in DMSO, positive controls or DMSO only was transferred to the assay plate by a Pintool station (Kalypsys, San Diego, CA). The assay plates were incubated at 37C for 17 h. After 1 uL of LiveBLAzerTM B/G FRET substrate was added using a Bioraptr Flying Reagent Dispenser (FRD) workstation (Beckman Coulter, Indianapolis, IN, USA), the plates were incubated at room temperature for 2 h, and fluorescence intensity was measured by an Envision plate reader (PerkinElmer, Shelton, CT).
# % is set by controls: 0 for no effect and ±100 for the full control effect.
# Chain of Peroxisome proliferator-activated receptor delta (Homo sapiens) (Q03181 whole entry, looked up): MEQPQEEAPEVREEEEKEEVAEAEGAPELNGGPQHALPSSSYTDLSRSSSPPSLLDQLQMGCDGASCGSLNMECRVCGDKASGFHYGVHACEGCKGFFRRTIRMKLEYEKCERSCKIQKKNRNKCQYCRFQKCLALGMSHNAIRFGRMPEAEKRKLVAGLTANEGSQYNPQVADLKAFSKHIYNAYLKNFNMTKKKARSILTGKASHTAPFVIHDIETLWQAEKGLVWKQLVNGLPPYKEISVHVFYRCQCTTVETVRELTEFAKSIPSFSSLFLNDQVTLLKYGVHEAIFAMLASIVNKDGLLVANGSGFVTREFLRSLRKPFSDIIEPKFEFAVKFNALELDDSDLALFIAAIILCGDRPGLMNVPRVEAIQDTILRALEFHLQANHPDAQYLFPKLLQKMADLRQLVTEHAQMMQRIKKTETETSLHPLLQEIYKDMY
Compound,outcome,activation
CC(C)(C)NCCNC(C)(C)C,inactive,–
C=CCS(=O)(=O)O,inactive,–
O=C(O)CN(CCOCCOCCN(CC(=O)O)CC(=O)O)CC(=O)O,–,-2.28% [at 0.55 µM]
CCCCOCCOCCOCCCC,inactive,–
CC(=O)OCC(=O)[C@@]1(O)CCC2C3CCC4=CC(=O)CC[C@]4(C)C3[C@@H](O)C[C@@]21C (stereo not given in full),inactive,–
CCCCCOC(=O)CCCCC,inactive,–
C1OCOCO1,inactive,–
Nc1ccccc1S(=O)(=O)O,inactive,–
CN(C)CCCSc1ccccc1NC(=O)/C=C/c1ccccc1,inactive,–
ClC(Cl)(Br)Br,inactive,–
O=c1[nH]c(=O)n([C@H]2C[C@H](O)[C@@H](CO)O2)cc1I,inactive,–
Nc1c[n+](N2CCOCC2)no1,inactive,–
O=C(O)COc1nn(Cc2ccccc2)c2ccccc12,inactive,–
CCN(CC)CCNC(=O)c1cc(S(C)(=O)=O)ccc1OC,inactive,–
CCSC(=O)N(CC(C)C)CC(C)C,inactive,–
CC(C)(O)C#CC(C)(C)O,inactive,–
O=C(CCCN1CCN(c2ccccn2)CC1)c1ccc(F)cc1,inactive,–
CCOC(=O)CCC(C)=O,inactive,–
CCOC(=O)c1cccc(N)c1,inactive,–
NS(=O)(=O)c1ccc(C(=O)O)cc1,inactive,–

Compound,outcome,activation
CCCN(CCC)CCc1cccc2c1CC(=O)N2,inactive,–
CC/C=C\CC/C=C/CO,inactive,–
O=C(O)c1ccccc1OP(=O)(O)O,inactive,–
CCO/C([O-])=N/c1c[n+](N2CCOCC2)no1,inactive,–
CC[N+](C)(C)c1cccc(O)c1,inactive,–
Cc1cnc(NS(=O)(=O)c2ccc(N)cc2)nc1,inactive,–
N[C@H](C(=O)O)c1ccc(O)cc1,inactive,–
CN1CC(=O)NC1=N,inactive,–
NS(=O)(=O)c1cc(C(=O)O)cc(N2CCCC2)c1Oc1ccccc1,inactive,–
C[C@H]1C[C@@H](O)CC(C)(C)C1,inactive,–
CC(=O)OC/C=C(\C)CC/C=C(\C)CCC=C(C)C,inactive,–
NS(=O)(=O)c1ccccc1Cl,inactive,–
COc1ccccc1OCC(O)CN1CCN(CC(=O)Nc2c(C)cccc2C)CC1 (stereo not given),inactive,–
OC1CCCCC1c1ccccc1 (stereo not given),inactive,–
CO/N=C(/C(=O)N[C@@H]1C(=O)N2C(C(=O)OCOC(=O)C(C)(C)C)=C(C)CS[C@H]12)c1csc(N)n1,inactive,–
N=C(N)c1ccc2cc(OC(=O)c3ccc(N=C(N)N)cc3)ccc2c1,inactive,–
CC/C=C\CC/C=C/C(OCC)OCC,inactive,–
CCCCNC(=O)NCCCC,inactive,–
CC(C[N+](C)(C)C)OC(N)=O (stereo not given),inactive,–
Cc1c(O)cccc1O,inactive,–
